Activity calls are given as the source filed them. The call rests on the fitted dose curve. Where a SMILES comes first, the peptide text is derived from it. Bridges are numbered along the chain shown (N, C = ends). [ ]: non-standard residue; d: D form. The star is where a group is joined. X1 = CCC(C)C(N)C1=NC(C(=O)*)CS1; dOrn = NCCC[C@@H](N)C(=O)O
Assay: qHTS drug screen for cell cycle checkpoint inhibitors in PARPi-resistant BRCA-mutant ovarian cancer cell lines. (AID 1963452)
Conditions: PEO1/OlaR viability, CellTiter-Glo luminescence, 96 h; for Z-AUC: stronger effect = lower value
Source text: Women's Malignancies Branch, Center for Cancer Research (CCR),
National Cancer Institute (NCI), National Institutes of Health (NIH), Bethesda, MD
Poly (ADP-ribose) polymerase inhibitors (PARPis) have changed the treatment paradigm in breast cancer gene (BRCA) - mutant high-grade serous ovarian carcinoma (HGSC). However, most patients eventually develop resistance to PARPis, highlighting an unmet need for improved therapeutic strategies. Using high-throughput drug screens, we identified ataxia telangiectasia and rad3-related protein/checkpoint kinase 1 (CHK1) pathway inhibitors as cytotoxic and further validated the activity of the CHK1 inhibitor (CHK1i) prexasertib in PARPi-sensitive and -resistant BRCA-mutant HGSC cells and xenograft mouse models. CHK1i monotherapy induced DNA damage, apoptosis, and tumor size reduction. We then conducted a phase 2 study (NCT02203513) of prexasertib in patients with BRCA-mutant HGSC. The treatment was well tolerated but yielded an objective response rate of 6% (1 of 17; one partial response) in patients with previous PARPi treatment. […] BRCA reversion mutation in previously PARPi-treated BRCA-mutant patients was not associated with resistance to CHK1i.
Among others, 1082 oncology drugs, both approved and investigational, were prioritized based on their status in clinical trial development. […] Drugs with average Z-AUC values less than -1.0 in all three cell lines were classified as "hits" resulting in 151 oncology drug hits. The screen also confirmed cross-resistance between olaparib and other PARPis (rucaparib, niraparib, and talazoparib) in PARPi-resistant PEO1/OlaR and PEO4.
[1] G. L. Lin, K. M. Wilson, M. Ceribelli, B. Z. Stanton, P. J. Woo, S. Kreimer, E. Y. Qin, X. Zhang, J. Lennon, S. Nagaraja, P. J. Morris, M. Quezada, S. M. Gillespie, D. Y. Duveau, A. M. Michalowski, P. Shinn, R. Guha, M. Ferrer, C. Klumpp-Thomas, S. Michael, C. McKnight, P. Minhas, Z. Itkin, E. H. Raabe, L. Chen, R. Ghanem, A. C. Geraghty, L. Ni, K. I. Andreasson, N. A. Vitanza, K. E.Warren, C. J. Thomas, M. Monje, Therapeutic strategies for diffuse midline glioma from high-throughput combination drug screening. Sci. Transl. Med. 11, (2019).
[2] T. M. Yamamoto, A. McMellen, Z. L. Watson, J. Aguilera, R. Ferguson, E. Nurmemmedov, T. Thakar, G. L. Moldovan, H. Kim, D. M. Cittelly, A. M. Joglar, E. P. Brennecke, H. Wilson, K. Behbakht, M. J. Sikora, B. G. Bitler, Activation of Wnt signaling promotes olaparib resistant ovarian cancer. Mol. Carcinog. 58, 1770 - 1782 (2019).
PROTOCOL TABLE (as described by Inglese J, Shamu CE and Guy RK. 2007)
SEQUENCE No. (e.g., 1, 2, 3, etc.); […] (e.g., Cells, Incubation, Reagent, etc.); VALUE; DESCRIPTION.
1; Compounds; 20nL; 1536-well white tissue culture-treated plates.
2; Cells; 5 uL; PEO1, PEO4, and PEO1/OlaR cells at 600 cells per well.
3; Incubation; 96 hr; 37C, 95% humidity, 5% CO2.
4; Reagent; 3 uL; CellTiter-Glo (Promega).
5; Incubation; 15 min; room temperature.
6; Detection; Luminescence, PHERAstar (BMG Labtech) plate reader.
NOTES (numbers refer to Sequence numbers above)
1. MIPE 5.0 compounds were acoustically dispensed by Echo Acoustic Liquid Handler (Beckman Coulter Life Sciences). Each compound was plated at an 11-point concentration range with 1:3 dilution. Bortezomib, a proteasome inhibitor (final concentration, 20 uM), was used as a positive.
2. PEO1, PEO4, and PEO1/OlaR were trypsinized and dispensed in 5 uLof growth medium using a Multidrop Combi dispenser at a density of 600 cells per well to allow compounds to be present during the exponential growth phase.
3. Plates were incubated for 96 hours at standard incubator conditions and covered by a stainless steel gasketed lid to prevent evaporation.
4. Three microliters of CellTiter-Glo (Promega) were added to each well.
5. Plates were incubated at room temperature for 15 min with a stainless-steel lid in place.
6. Luminescence readings were taken using PHERAstar (BMG Labtech). […]

[1] = measured here: PEO1 parental Z-AUC
Potency means the concentration at half of the fitted maximal effect.

Row | SMILES | Potency | Z-AUC [1] | Z-AUC (measured here: PEO4 Z-AUC) | Z-AUC
1 | CCCCC(=O)OCC(=O)[C@]1(O)Cc2c(O)c3c(c(O)c2[C@@H](O[C@H]2C[C@H](NC(=O)C(F)(F)F)[C@H](O)[C@H](C)O2)C1)C(=O)c1c(OC)cccc1C3=O | 549 nM (active) | -2.19 | -1.93 | –
2 | CC1(C)O[C@@H]2C[C@H]3[C@@H]4CCC5=CC(=O)C=C[C@]5(C)[C@H]4[C@@H](O)C[C@]3(C)[C@]2(C(=O)CO)O1 | – | 1.46 | 0.804 | 0.315 (inactive)
3 | Cc1cc(C)cc(NC(=O)Cc2ccc(OC(C)(C)C(=O)O)cc2)c1 | – | -0.359 | -0.00799 | -0.433 (inactive)
4 | N#Cc1ccnc(N2C(=O)CC[C@H]2C(=O)N(c2cncc(F)c2)[C@H](C(=O)NC2CC(F)(F)C2)c2ccccc2Cl)c1 | – | 1.11 | 1.26 | 1.18 (inactive)
5 | OC[C@H]1O[C@@H](n2cnc3c2NC=NC[C@H]3O)C[C@@H]1O | – | 0.0818 | 0.0721 | -0.043 (inactive)
6 | O=C(Nc1cccnn1)N1CCC(=Cc2cccc(Oc3ccc(C(F)(F)F)cn3)c2)CC1 | – | -0.539 | -0.803 | -0.753 (inactive)
7 | CC(C)C(=O)OCC(=O)[C@@]12O[C@H](C3CCCCC3)O[C@@H]1C[C@H]1[C@@H]3CCC4=CC(=O)C=C[C@]4(C)[C@H]3[C@@H](O)C[C@@]12C | – | 0.238 | -0.69 | -0.223 (inactive)
8 | CCC(C)C(N)C1=NC(C(=O)N[C@@H](CC(C)C)C(=O)N[C@H](CCC(=O)O)C(=O)N[C@H](C(=O)N[C@H]2CCCCNC(=O)[C@H](CC(N)=O)NC(=O)[C@@H](CC(=O)O)NC(=O)[C@H](Cc3cnc[nH]3)NC(=O)[C@@H](Cc3ccccc3)NC(=O)[C@H]([C@@H](C)CC)NC(=O)[C@@H](CCCN)NC2=O)[C@@H](C)CC)CS1 (some centres not stated) (X1-L[dE]IK[dOrn]I[dF]H[dD]N; lactam 4-C) | – | 1.01 | 0.703 | 0.134 (inactive)
9 | NS(=O)(=O)NCCNc1nonc1C(=Nc1ccc(F)c(Br)c1)NO | – | 0.698 | 1.08 | 1.03 (inactive)
10 | NCc1ccc(OCCCc2sc(-c3ccc4c(c3)/C(=N/Nc3nc5ccccc5s3)CCC4)nc2C(=O)O)cc1 | – | 1.09 | 0.501 | 1.02 (inactive)
11 | COc1ncc(-c2ccc3c(Nc4cc(Oc5cc(F)cc(F)c5)cc(C(=O)O)c4)c(S(=O)(=O)NC4CC4)cnc3c2)c(OC)n1 | – | -0.369 | -0.317 | -0.517 (inactive)
12 | COc1cc(N2CCC(O)CC2)ccc1Nc1cc(Nc2ccccc2S(=O)(=O)C(C)C)c2cc[nH]c2n1 | – | 1.41 | 0.959 | 0.976 (inactive)
13 | CCc1nc(C(N)=O)c(Nc2ccc(N3CCC(N4CCN(C)CC4)CC3)c(OC)c2)nc1NC1CCOCC1 | – | 0.97 | 0.904 | 1.23 (inactive)
14 | CNc1nc(Nc2cnn([C@H]3CCN(C4COC4)C[C@@H]3F)c2Cl)ncc1C(F)(F)F | – | -0.0727 | 0.0395 | -0.479 (inactive)
